Only a selection was taken, and hits are over-represented in it overall.
Shiga toxin inh – blocks Shiga toxin action in Vero cells; Vero cells, Shiga toxin protein synthesis inhibition reporter; inhibition, % at 38.7 µM; 290,000 compounds, 9.2% hits; in the data active = inhibition mostly above about 28%, no sharp cut-off; inactive = mostly below about 43%
Tb PYK inh – inhibitors of Trypanosoma brucei pyruvate kinase. Q57TT1. AID 624173. Potency, µM (top dose mostly 76.8 µM), actives largely listed as inhibitors. 410,000 compounds, 0.12% hits. TbPYK enzyme, Kinase-Glo Plus ATP luminescence, 45 min; note: nearly all actives have a fitted effect of over 50% in size
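Luminescence from Kinase-Glo Plus, added after a 45-minute room-temperature reaction, served as the end-point read-out. The enzyme and substrate were preincubated with compound before ADP (130 uM final) initiated turnover. Concentration-effect curves came from normalized qHTS data.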
LmPK inhibitor – blocks Leishmania mexicana pyruvate kinase activity; purified LmPK, Kinase-Glo ATP luminescence, 1 h; Potency, µM (titrated, usually from 57.5 µM), hits mostly inhibitors; 290,000 compounds, 0.37% hits
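In 50 mM imidazole pH 7.2 with 7 mM MgCl2, LmPK (0.1 nM) turned over PEP (0.5 mM) and ADP (0.1 mM) for 1 h at room temperature. Luciferase read-out of ATP.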
FBPA Giardia inh – Giardia lamblia aldolase inhibition. Potency, µM (series often up to 59.6 µM), most hits filed as inhibitors. A8B2U2. purified Giardia FBPA. 290,000 compounds, 0.71% hits; note: nearly all actives have a fitted effect of over 55% in size
Target sequence (A8B2U2 whole entry, looked up): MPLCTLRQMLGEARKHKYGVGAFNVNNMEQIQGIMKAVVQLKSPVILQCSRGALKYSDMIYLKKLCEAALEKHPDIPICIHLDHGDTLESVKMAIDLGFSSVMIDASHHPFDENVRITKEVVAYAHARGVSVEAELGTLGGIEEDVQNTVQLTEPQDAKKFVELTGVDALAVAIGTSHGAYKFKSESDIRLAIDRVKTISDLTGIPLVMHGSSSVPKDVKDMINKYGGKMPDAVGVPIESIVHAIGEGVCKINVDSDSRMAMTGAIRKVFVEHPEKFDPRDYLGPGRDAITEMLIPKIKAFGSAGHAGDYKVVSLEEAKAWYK
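40 nM FBPA preincubated 10 min at RT with compound (up to 57.5 uM final), then substrate plus GAPDH/TPI/NAD/arsenate coupling and diaphorase/resazurin added. Fluorescence read after 20 min at RT, 525/598 nm.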
RE007 growth inh – less growth of the S. pombe RE007 Vpr strain | S. pombe RE007 Vpr strain, BacTiter-Glo ATP luminescence, 24 h | Potency, µM (top dose mostly 92.2 µM), hits mostly inhibitors | 360,000 compounds, 0.21% hits | AID 651644; active = well fitted falling curve with a large enough effect; inconclusive = small, poorly fitted or top-dose-only effect; inactive = no such curve, though single readings can be large or run the other way; note: nearly all actives have a fitted effect of over 50% in size
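Fission yeast RE007 carrying one integrated HIV-1 vpr copy, seeded at OD 0.01 in PMG+AL medium with 23 nL pinned compound. Grown 24 h at 30 degrees; viability read by BacTiter-Glo luminescence after 5 min.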
CHX counter – counter-screen for Shiga toxin inhibitors: cycloheximide protein synthesis inhibition; cell reporter, cycloheximide protein synthesis inhibition counterscreen; max response, %; 300,000 compounds, 12% hits; AID 2314; in the data active = max response mostly above about 13%, no sharp cut-off; inactive = mostly below about 14%; note: read at 38.3 µM for the half of the compounds with a filed dose
A number is an active result; n = inactive; u = inconclusive; x = not tested or not shown; [ ] = dose if it differs, or a comment. Unless noted, calls come from the whole dose curve; as a rule, active = well fitted curve in the direction sought with a large enough effect; inconclusive = small, poorly fitted or top-dose-only effect, or another doubt; inactive = no such curve, though single readings can be large; an effect the other way counts as inactive or inconclusive.

SMILES	Shiga toxin inh	Tb PYK inh	LmPK inhibitor	FBPA Giardia inh	RE007 growth inh	CHX counter
O=C(Nc1ccccc1)C1=C[C@H](c2ccccc2)C[C@H](OCCCCO)O1	x	n	x	x	n	x
CCOc1ccc(CN(C(=O)c2nc(SC)ncc2Cl)C2CCS(=O)(=O)C2)cc1 (centres undefined)	x	n	x	x	x	x
Cc1cc(-c2n[nH]c(=S)n2/N=C/c2c[nH]c3ccccc23)n[nH]1	n	2.82µM	u	n	n	n
COc1ccc(-c2ccc(NS(=O)(=O)c3cc(C)c(C)cc3C)cc2)nn1	x	n	x	x	x	x
S=c1[nH]nc(Cc2ccccc2)n1-c1ccc(Cl)cc1	n	2.8µM	n	n	n	n
Cc1c(-c2nc(N)nc(Nc3ccc(F)cc3)n2)oc2ccccc12	84	n	n	n	n	22
COc1cc(/C=C(\C#N)c2nc3c(s2)CCCC3)ccc1O	68	x	n	n	x	50
CC(C)C[C@H](NC(=O)CNC(=O)[C@H](C)NC(=O)[C@H](CC(C)C)NC(=O)[C@H](CCCNC(=N)N)NC(=O)[C@H](Cc1cnc[nH]1)NC(=O)[C@@H](NC(=O)[C@@H](N)C(C)C)[C@@H](C)O)C(=O)N[C@@H](CC(C)C)C(=O)N[C@@H](CO)C(=O)N[C@@H](CCCNC(=N)N)C(=O)N[C@@H](CO)C(=O)NCC(=O)NCC(=O)N[C@H](C(=O)N[C@H](C(=O)N[C@@H](CCCCN)C(=O)N[C@@H](CC(N)=O)C(=O)N[C@@H](CC(N)=O)C(=O)N[C@@H](Cc1ccccc1)C(=O)N[C@H](C(=O)N1CCC[C@H]1C(=O)N[C@H](C(=O)N[C@@H](CC(N)=O)C(=O)N[C@H](C(=O)NCC(=O)N[C@@H](CO)C(=O)N[C@@H](CCCCN)C(=O)N[C@@H](C)C(=O)N[C@@H](Cc1ccccc1)C(N)=O)C(C)C)[C@@H](C)O)C(C)C)C(C)C)C(C)C	n	x	x	n	x	n
COc1ccc2nc(NC3=NCCC3)sc2c1	153.3	n	n	n	n	53.2
Cc1cc(N2CCOCC2)n2ncc(-c3ccc(Cl)cc3)c2n1	120	n	n	n	n	75
O=C(CSCc1cnn(-c2ccccc2)c1-n1cccc1)NCc1cccc(Cl)c1	x	n	x	x	x	x
COc1cccc(C(=O)NC(=S)NCc2ccco2)c1	40	n	n	n	n	23
O=C1c2cccc3cccc(c23)C(=O)N1CCc1ccccc1	94.9	n	n	n	n	50.9
O=C(Nc1ccon1)c1cc2c(s1)CCCC2	63.7	n	u	n	u	35.1
CC1Cc2ccccc2N1C(=O)CSc1ncc(-c2ccc(F)cc2)n1C (centres undefined)	74.9	n	n	n	n	61.0
CC(=O)OC[C@H]1O[C@@H](O/N=C(\C)CCN2CCCCc3nc(C)c(C)cc32)[C@H](OC(C)=O)[C@@H](OC(C)=O)[C@H]1OC(C)=O	x	x	x	n[12.9 µM]	x	x
Cc1cc(C)c(NC(=O)CCCSc2nnc(N)s2)c(C)c1	n	n	n	n	n	n
COc1ccccc1C(=O)Nc1ccc2c(c1)nc1n2CCN(Cc2ccccc2)C1	n	n	n	n	n	n
COc1ccc(C(=O)N(Cc2ccco2)Cc2cccs2)cc1	n	x	x	x	x	n
O=C1c2ccccc2COc2ccc(O)cc21	n	n	n	n	n	n
COc1ccc2[nH]c(=O)c(CN(Cc3ccc(C)cc3)Cc3nnnn3CC3CCCO3)cc2c1 (centres undefined)	40.1	n	n	u	n	40.3
O=C(N/N=C/c1ccc(O)cc1)c1csc2c1CCCC2	57	n	n	n	n	47
COc1ccccc1NC(=O)NCCC1=CCCCC1	n	n	n	n	n	n
CCC(=O)NC(=S)Nc1ccc(NC(=O)c2cc3ccccc3o2)c(OC)c1	30	n	n	n	n	n
O=C(NCc1ccccn1)c1ccc([N+](=O)[O-])cc1	n	n	n	n	n	n
SMILES	Shiga toxin inh	Tb PYK inh	LmPK inhibitor	FBPA Giardia inh	RE007 growth inh	CHX counter
Cc1ccccc1-n1c(SCc2csc(Nc3ccccc3)n2)nnc1-c1cccnc1	n	n	n	n	n	n
CCCC(c1nnnn1C1CCCCC1)N1CCN(C2CCCC2)CC1 (centres undefined)	n	n	n	n	n	n
O=C(CSc1nccn1-c1ccccc1)c1ccc(Cl)cc1	83	n	n	n	n	30
O=C(Nc1ccc(-c2nnc(-c3ccccc3)o2)cc1)C(F)(F)F	n	n	n	n	n	49
Cc1oc(-c2cccc(Cl)c2)nc1Cn1c(SCc2ccc(F)cc2)nc2cccnc21	x	n	x	x	x	x
COc1ccc(N2CC(NC(=O)Cc3cccs3)CC2=O)cc1OC (centres undefined)	x	n	x	x	x	x
CC(=O)Nc1cccc(-c2csc(NCc3ccco3)n2)c1	51	n	n	n	n	n

Screens deposited in PubChem BioAssay by National Center for Advancing Translational Sciences (NCATS).
